Reference: PubChem BioAssay (NCATS)
Several values for one entry are separate records, joined by “and”; a condition that tells them apart may be missing. Equal values may be shown once. Records with an inconclusive call do not appear. A call without a number means that no potency is given here. Activity calls are given as the source filed them. Unless noted, the call rests on the fitted dose curve; in most records, active means well fitted curve in the direction sought with a large enough effect; inconclusive means small, poorly fitted or top-dose-only effect, or another doubt; inactive means no such curve, though single readings can be large; an effect the other way counts as inactive or inconclusive.

Legend:
[1] = P-glycoprotein substrates identified in KB-8-5-11 adenocarcinoma cell line, qHTS therapeutic library screen (AID 1346987); further: nearly all actives have a fitted effect of over 65% in size; further: potency means the concentration at half of the fitted maximal effect
Procedure, shortened: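 Luminescence from CellTiter-Glo, read 5 min after addition, quantified survival of KB-8-5-11 (P-gp-overexpressing) cells exposed to compounds for 72 h. AC50 was derived from concentration-response curves.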

[2] = NS1 protein of Zika virus - qHTS assay to identify small molecule inhibitors in human HEK 293 cells (AID 1347053); further: nearly all actives have a fitted effect of over 55% in size; further: potency means the concentration at half of the fitted maximal effect
Procedure, shortened: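 In this cell-based screen, HEK 293 cultures received compound for one hour before Zika MR766 at MOI = 0.5. NS1 was quantified 24 hours later by TR-FRET, normalized to virus-free wells and infected wells.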

[3] = qHTS of pediatric cancer cell lines to identify multiple opportunities for drug repurposing: Primary screen for TC32 cells (AID 1347089); further: nearly all actives have a fitted effect of over 60% in size
Procedure, shortened: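 A viability screen of TC32 cells was run over 48 h, with primary MIPE doses spanning 0.78 nM–46 µM and NPC doses 0.59 nM–46 µM. ATP luminescence (CellTiter-Glo) served as the read-out.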

[4] = Natriuretic polypeptide receptor (hNpr1) antagonism - Pilot counterscreen GloSensor control cell line (AID 1347045; calls by dose curve; further: series mostly up to about 38 µM)
Procedure, shortened: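 Cells were first seeded and incubated overnight at 37C, then loaded with 2% GloSensor substrate for 2 h. Compounds were added for 30 min at room temperature, followed by a baseline read, 50 uM SNP and a final read after 20 min.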

[5] = molecular target: Atrial natriuretic peptide receptor 1 (Homo sapiens) (UniProt P16066); test: Natriuretic polypeptide receptor (hNpr1) antagonism - Pilot screen (AID 1347049; calls by dose curve;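 further: agonist-evoked cGMP luminescence read 20 min after hNppA addition; series mostly up to about 58 µM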)
Atrial natriuretic peptide receptor 1 (Homo sapiens), sequence (P16066 whole entry, looked up): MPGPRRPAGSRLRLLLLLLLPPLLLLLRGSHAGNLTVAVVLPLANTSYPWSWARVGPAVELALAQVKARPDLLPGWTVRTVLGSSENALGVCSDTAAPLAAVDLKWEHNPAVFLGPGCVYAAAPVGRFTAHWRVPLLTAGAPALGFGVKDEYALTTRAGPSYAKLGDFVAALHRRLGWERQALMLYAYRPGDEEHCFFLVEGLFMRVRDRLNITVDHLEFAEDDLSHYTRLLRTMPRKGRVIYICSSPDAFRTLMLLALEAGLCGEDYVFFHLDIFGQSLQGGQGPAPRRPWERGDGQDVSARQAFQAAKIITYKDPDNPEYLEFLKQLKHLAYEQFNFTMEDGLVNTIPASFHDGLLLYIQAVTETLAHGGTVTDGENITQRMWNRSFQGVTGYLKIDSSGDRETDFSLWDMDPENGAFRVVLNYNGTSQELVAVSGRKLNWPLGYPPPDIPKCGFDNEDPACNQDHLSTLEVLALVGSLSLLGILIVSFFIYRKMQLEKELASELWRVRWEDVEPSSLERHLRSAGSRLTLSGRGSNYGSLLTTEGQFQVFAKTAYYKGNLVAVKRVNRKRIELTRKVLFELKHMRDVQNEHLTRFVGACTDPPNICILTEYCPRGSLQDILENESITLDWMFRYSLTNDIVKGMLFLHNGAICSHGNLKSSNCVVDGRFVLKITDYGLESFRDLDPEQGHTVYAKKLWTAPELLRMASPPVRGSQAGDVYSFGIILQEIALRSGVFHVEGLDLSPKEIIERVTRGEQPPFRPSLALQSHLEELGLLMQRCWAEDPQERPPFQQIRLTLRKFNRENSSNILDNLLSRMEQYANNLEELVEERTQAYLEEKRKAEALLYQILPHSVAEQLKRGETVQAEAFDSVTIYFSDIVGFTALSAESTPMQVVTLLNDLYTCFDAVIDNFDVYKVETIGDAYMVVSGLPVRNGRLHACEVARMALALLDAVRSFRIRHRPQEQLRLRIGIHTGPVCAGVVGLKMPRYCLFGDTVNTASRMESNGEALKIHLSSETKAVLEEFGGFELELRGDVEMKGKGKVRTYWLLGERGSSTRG
Procedure, shortened: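 cGMP-sensor HEK293/hNpr1 cells, 1500/well, plated overnight at 37C. 2% GloSensor reagent, 2 h RT. Compound (23 nL pin transfer) 30 min RT, baseline luminescence pre-read. 0.1 nM hNppA, 20 min RT, post-read.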

[6] = molecular target: Atrial natriuretic peptide receptor 2 (Homo sapiens) (UniProt P20594); test: Natriuretic polypeptide receptor (hNpr2) antagonism - Pilot subtype selectivity assay (AID 1347050; calls by dose curve)
Atrial natriuretic peptide receptor 2 (Homo sapiens), sequence (P20594 whole entry, looked up): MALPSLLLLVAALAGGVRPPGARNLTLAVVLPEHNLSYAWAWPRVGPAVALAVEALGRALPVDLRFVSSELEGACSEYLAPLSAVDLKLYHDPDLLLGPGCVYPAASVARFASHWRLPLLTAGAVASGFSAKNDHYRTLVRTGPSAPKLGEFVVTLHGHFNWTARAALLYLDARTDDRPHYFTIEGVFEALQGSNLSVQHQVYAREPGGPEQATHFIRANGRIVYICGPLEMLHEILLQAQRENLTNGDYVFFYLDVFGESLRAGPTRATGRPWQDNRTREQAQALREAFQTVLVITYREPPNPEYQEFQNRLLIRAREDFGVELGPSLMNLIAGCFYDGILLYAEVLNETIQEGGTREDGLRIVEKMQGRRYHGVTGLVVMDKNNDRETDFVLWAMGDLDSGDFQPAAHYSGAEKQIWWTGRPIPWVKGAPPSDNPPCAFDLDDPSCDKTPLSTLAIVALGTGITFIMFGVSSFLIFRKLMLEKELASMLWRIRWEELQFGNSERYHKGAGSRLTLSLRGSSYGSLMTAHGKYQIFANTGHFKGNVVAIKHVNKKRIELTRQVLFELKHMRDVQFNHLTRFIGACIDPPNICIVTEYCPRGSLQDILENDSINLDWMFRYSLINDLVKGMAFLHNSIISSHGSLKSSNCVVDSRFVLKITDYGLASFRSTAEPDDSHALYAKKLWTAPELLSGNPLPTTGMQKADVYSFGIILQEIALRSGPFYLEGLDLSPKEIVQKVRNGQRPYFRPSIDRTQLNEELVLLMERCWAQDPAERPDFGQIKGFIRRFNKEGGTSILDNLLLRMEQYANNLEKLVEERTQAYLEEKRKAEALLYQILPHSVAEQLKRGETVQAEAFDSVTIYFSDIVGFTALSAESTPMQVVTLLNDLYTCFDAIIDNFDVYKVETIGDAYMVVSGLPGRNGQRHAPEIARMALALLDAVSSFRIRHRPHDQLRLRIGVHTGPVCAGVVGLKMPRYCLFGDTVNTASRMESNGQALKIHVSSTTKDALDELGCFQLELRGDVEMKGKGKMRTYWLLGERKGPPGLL
Procedure, shortened: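 Luminescence from a genetically encoded cGMP luciferase biosensor in hNpr2-expressing HEK293 cells is read before and 20 min after adding 1 nM hNppC. Test compounds, in interplate 1:5 titrations, are added 30-50 min ahead of the agonist.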

[7] = molecular target: Parathyroid hormone/parathyroid hormone-related peptide receptor (Homo sapiens) (UniProt Q03431); test: qHTS for PTHR1 Agonists: Optimization Screen against the NCGC LOPAC library (AID 1347079);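 further: GloSensor cAMP luminescence in HEK-293 GP2 cells expressing human PTHR1 with IBMX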
Parathyroid hormone/parathyroid hormone-related peptide receptor (Homo sapiens), sequence (Q03431 whole entry, looked up): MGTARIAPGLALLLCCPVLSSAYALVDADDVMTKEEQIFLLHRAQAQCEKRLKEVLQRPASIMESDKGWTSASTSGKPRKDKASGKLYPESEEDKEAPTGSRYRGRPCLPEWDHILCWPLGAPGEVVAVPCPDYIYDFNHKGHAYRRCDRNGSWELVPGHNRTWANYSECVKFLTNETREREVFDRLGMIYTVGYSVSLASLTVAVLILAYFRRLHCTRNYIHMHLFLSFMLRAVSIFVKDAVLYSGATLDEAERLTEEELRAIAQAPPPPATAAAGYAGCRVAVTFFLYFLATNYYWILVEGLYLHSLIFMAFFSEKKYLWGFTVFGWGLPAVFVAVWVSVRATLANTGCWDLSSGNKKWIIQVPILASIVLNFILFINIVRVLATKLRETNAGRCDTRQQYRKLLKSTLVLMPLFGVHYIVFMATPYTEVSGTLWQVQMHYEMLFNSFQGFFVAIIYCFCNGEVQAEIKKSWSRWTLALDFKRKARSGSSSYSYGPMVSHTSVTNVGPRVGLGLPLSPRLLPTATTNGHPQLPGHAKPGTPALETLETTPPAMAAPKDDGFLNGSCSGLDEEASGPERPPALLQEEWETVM
Procedure, shortened: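 HEK-293 GP2 cells, PTHR1 + GloSensor cAMP; 3000 cells/well, o/n. Luciferin + IBMX 0.5mM each (stock), 1 hr 37C. Cpd titration, 1 hr 37C. Lum after 15 min RT. Ctrl M-PTH(1-15) top 10uM.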

[8] = molecular target: T1, Tyrosine-protein phosphatase non-receptor type substrate 1 (Homo sapiens) + Leukocyte surface antigen CD47 (Homo sapiens) (UniProt P78324+Q08722); test: CD47-SIRPalpha protein protein interaction - LANCE assay qHTS validation (AID 1347057; active means well fitted curve in the direction sought with a large enough effect in the signal ratio, with a control signal flat, not every such curve was filed as active; the % refers to the signal ratio; further: series mostly up to about 38 µM)
T1 sequence (P78324 whole entry, looked up, the tested form may be a part): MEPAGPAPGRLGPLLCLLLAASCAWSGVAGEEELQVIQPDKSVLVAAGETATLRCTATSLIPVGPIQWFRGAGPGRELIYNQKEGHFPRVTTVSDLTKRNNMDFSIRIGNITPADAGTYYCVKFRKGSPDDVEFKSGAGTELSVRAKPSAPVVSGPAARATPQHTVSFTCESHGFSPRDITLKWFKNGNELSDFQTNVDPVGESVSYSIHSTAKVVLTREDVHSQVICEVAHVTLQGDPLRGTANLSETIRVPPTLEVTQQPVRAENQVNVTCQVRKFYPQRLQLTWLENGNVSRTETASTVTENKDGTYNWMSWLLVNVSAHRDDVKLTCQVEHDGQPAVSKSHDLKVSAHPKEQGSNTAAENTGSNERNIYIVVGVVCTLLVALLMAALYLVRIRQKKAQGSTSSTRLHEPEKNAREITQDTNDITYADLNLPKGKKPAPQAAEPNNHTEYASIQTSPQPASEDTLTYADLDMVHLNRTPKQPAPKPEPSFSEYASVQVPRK
T1 sequence (Q08722 whole entry, looked up, the tested form may be a part): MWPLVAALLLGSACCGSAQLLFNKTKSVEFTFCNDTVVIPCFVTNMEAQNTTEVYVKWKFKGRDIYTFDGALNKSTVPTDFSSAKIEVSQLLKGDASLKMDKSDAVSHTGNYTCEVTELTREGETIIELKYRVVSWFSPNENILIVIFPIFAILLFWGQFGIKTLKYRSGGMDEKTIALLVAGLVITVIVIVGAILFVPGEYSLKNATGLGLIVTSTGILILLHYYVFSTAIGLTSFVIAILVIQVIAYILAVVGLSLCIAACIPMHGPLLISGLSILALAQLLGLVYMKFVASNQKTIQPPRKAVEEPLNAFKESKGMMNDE
Procedure, shortened: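 Inhibition of soluble CD47/SIRPalpha ectodomain association by titrated compounds, measured as 665/615 nm time-resolved FRET ratio after sequential 30 min room-temperature incubations.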

[9] = molecular target: T1, Tyrosine-protein phosphatase non-receptor type substrate 1 (Homo sapiens) + Leukocyte surface antigen CD47 (Homo sapiens); test: CD47-SIRPalpha protein protein interaction - HTRF assay qHTS validation (AID 1347058; active means well fitted curve in the direction sought with a large enough effect in the signal ratio, not every such curve was filed as active; the % refers to the signal ratio; further: series mostly up to about 38 µM)
Procedure, shortened: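 Soluble extracellular domains (6His-CD47, Avi-tag-biotinylated SIRPalpha) in PBS pH 7.4 with 0.05% IGEPAL CA-630. Compounds were preincubated 30 min at RT with CD47 and anti-His-Eu, then SIRPalpha and SAV-XL665 were added. TR-FRET 665/615 ratio.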

[10] = molecular target: T1, Tyrosine-protein phosphatase non-receptor type substrate 1 (Homo sapiens) + Leukocyte surface antigen CD47 (Homo sapiens); test: CD47-SIRPalpha protein protein interaction - Alpha assay qHTS validation (AID 1347059);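 further: bead proximity luminescence from CD47 binding SIRPalpha after compound preincubation with SIRPalpha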
Procedure, shortened: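 SIRPalpha-biotin 25 nM + cpd, 30 min RT, dark; add CD47-His 12.5 nM, 30 min; add Ni-NTA/SAV beads 10 ug/mL, 30 min; AlphaScreen. Buffer PBS pH 7.4 + 0.05% IGEPAL CA-630. Non-biotinylated SIRPalpha as control inhibitor.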

## O=C(O)CCNc1cc(N2CCc3ccccc3CC2)nc(-c2ccccn2)n1
[1]
  Potency: inactive

## CNC(=O)c1c(-c2ccc(F)cc2)oc2cc(N(CCO)S(C)(=O)=O)c(C3CC3)cc12
[1]
  Potency: inactive

## CC(C)Oc1cc(Nc2nc(N[C@@H](C)c3ccc(F)cn3)ncc2Cl)[nH]n1
[1]
  Potency: 4.69 µM (active) and 8.2 µM (active)
[2]
  Potency: inactive

## OC[C@H]1O[C@@H](O[C@H]2[C@@H](O)[C@@](O)(CO)O[C@@H]2CO)[C@H](O)[C@@H](O)[C@@H]1O
[1]
  Potency: inactive
[2]
  Potency: inactive
[3]
  Potency: inactive

## C[C@H]1O[C@@H](n2cc(F)c(=O)[nH]c2=O)[C@H](O)[C@H]1O
[1]
  Potency: 18.7 µM (active)
[4]
  outcome: inactive
[5]
  outcome: inactive
[6]
  outcome: inactive
[2]
  Potency: inactive
[7]
  outcome: inactive

## c1ccc(-c2oc3ncnc(NC[C@@H]4CCCO4)c3c2-c2ccccc2)cc1
[1]
  Potency: 20.9 µM (active) and 20.6 µM (active)

## CO[C@@H]1C(N(C)C(=O)c2ccccc2)C[C@H]2O[C@]1(C)n1c3ccccc3c3c4c(c5c6ccccc6n2c5c31)C(=O)NC4=O (stereo partly specified)
[1]
  Potency: 7.43 µM (active)
[2]
  Potency: inactive

## CO[C@H]1O[C@@H]2O[C@@]3(C)CC[C@@H]4[C@@H](C)CC[C@@H]([C@H]1C)[C@@]24OO3
[1]
  Potency: inactive
[2]
  Potency: inactive
[3]
  Potency: inactive

## COC(=O)N1CCN(Cc2cccc(NC(=O)Nc3ccc(C)nc3)c2F)CC1
[1]
  Potency: inactive
[2]
  Potency: inactive
[3]
  Potency: inactive

## CC(C)n1c(C=C[C@H](O)C[C@H](O)CC(=O)O)c(-c2ccc(F)cc2)c2ccccc21
[1]
  Potency: 11.8 µM (active)

## Cc1ccc(C2=Nc3ccc(Cl)cc3OC2)cc1
[1]
  Potency: inactive
[2]
  Potency: inactive

## N#CC(=C1Nc2ccccc2S1)c1ccnc(OCc2ccc(CN3CCOCC3)cc2)n1
[1]
  Potency: inactive
[2]
  Potency: inactive

## CC(C)CN(C[C@@H](O)[C@H](Cc1ccccc1)NC(=O)O[C@H]1CO[C@H]2OCC[C@H]21)S(=O)(=O)c1ccc(N)cc1
[1]
  Potency: inactive
[2]
  Potency: inactive
[3]
  Potency: inactive

## CCc1cc(-c2n[nH]c(C)c2-c2ccc3c(c2)OCCO3)c(O)cc1O
[1]
  Potency: 9.35 µM (active)
[2]
  Potency: inactive

## C=CC(=O)Nc1cccc(Sc2nc(Nc3ccc(N4CCN(C)CC4)cc3)ncc2Cl)c1
[1]
  Potency: 23.1 µM (active)

## CC(C)CNc1ccnc(NCc2csc(-c3ccccc3)n2)n1
[1]
  Potency: 18.7 µM (active) and 10.3 µM (active)
[2]
  Potency: 26.4 µM (active)

## C=CCc1cccc(C=NNC(=O)CN2CCN(Cc3ccccc3)CC2)c1O
[1]
  Potency: 10.5 µM (active)
[4]
  outcome: inactive
[5]
  outcome: inactive
[6]
  outcome: inactive
[2]
  Potency: 13.2 µM (active)
[8]
  outcome: inactive
[9]
  outcome: inactive
[10]
  outcome: inactive
[7]
  outcome: inactive

## COC(=O)Nc1ccc(-c2nc(N3CCOCC3)c3cnn(C4CCN(C(=O)OC)CC4)c3n2)cc1
[1]
  Potency: 469 nM (active) and 1.46 µM (active)

## COc1cc(CNC(=O)CCCCC=CC(C)C)ccc1O
[1]
  Potency: inactive
[2]
  Potency: inactive

## COc1cc2nccc(Oc3ccc(NC(=O)Nc4ccc(F)cc4F)c(F)c3)c2cc1OC
[1]
  Potency: 7.31 µM (active)

## CN(C)N=Nc1nc[nH]c1C(N)=O
[1]
  Potency: 1.87 µM (active)

## Nc1ncnc2c1ncn2[C@@H]1O[C@H](CO)[C@@H](O)[C@@H]1O
[1]
  Potency: inactive
[2]
  Potency: inactive

## CC1=C(CC(=O)O)c2cc(F)ccc2C1=Cc1ccc(S(C)=O)cc1 (stereo unspecified)
[1]
  Potency: inactive
[2]
  Potency: inactive

## O=C(O)CCC=CCC[C@@H]1[C@H](N2CCCCC2)[C@@H](O)C[C@@H]1OCc1ccc(-c2ccccc2)cc1
[1]
  Potency: inactive
[2]
  Potency: inactive
[3]
  Potency: inactive

## Cn1c(=O)c(Oc2ccc(F)cc2F)cc2cnc(NC3CCOCC3)nc21
[1]
  Potency: inactive
[2]
  Potency: inactive

## CC1=C[C@@H]2[C@@H]([C@@H](O)C[C@@]3(C)[C@H]2C[C@@H](C)[C@]3(O)C(=O)CO)[C@@]2(C)Cc3cnn(-c4ccccc4)c3C=C12
[1]
  Potency: 16.4 µM (active)

## CCc1cccc(CC)c1NC(=O)N1Cc2[nH]nc(NC(=O)c3ccc(N4CCN(C)CC4)cc3)c2C1
[1]
  Potency: inactive
[2]
  Potency: inactive

## NC1(C(=O)N[C@@H](CCO)c2ccc(Cl)cc2)CCN(c2ncnc3[nH]ccc23)CC1
[1]
  Potency: inactive
[2]
  Potency: inactive

## COc1cc2nccc(Oc3ccc(NC(=O)Nc4cc(C)on4)c(Cl)c3)c2cc1OC
[1]
  Potency: 11.8 µM (active) and 13 µM (active)

## O=C(O)c1ccc(O)c2ncc(N3CCOCC3)cc12
[1]
  Potency: inactive

## CCOC(=O)[C@H]1O[C@H]1C(=O)N[C@@H](CC(C)C)C(=O)NCCC(C)C
[1]
  Potency: inactive
[2]
  Potency: inactive

## C[C@H]1[C@H](O)O[C@@H]2O[C@@]3(C)CC[C@@H]4[C@H](C)CC[C@@H]1[C@@]24OO3
[1]
  Potency: 18.7 µM (active)
[2]
  Potency: 26.4 µM (active)

## CCCCC(C)(C)[C@H](O)C=C[C@H]1[C@H](O)CC(=O)[C@H]1CC=CCCCC(=O)O
[1]
  Potency: inactive
[2]
  Potency: inactive

## CC[C@H]1OC(=O)[C@H](C)[C@@H](O[C@H]2C[C@@](C)(OC)[C@@H](O)[C@H](C)O2)[C@H](C)[C@@H](O[C@@H]2O[C@H](C)C[C@H](N(C)C)[C@H]2O)[C@](C)(O)C[C@H](C)C(=NOCOCCOC)[C@H](C)[C@@H](O)[C@]1(C)O
[1]
  Potency: inactive
[2]
  Potency: inactive

## COc1ccc(-c2nc3ccc(C4=NNC(=O)CC4C)cc3[nH]2)cc1 (stereo unspecified)
[1]
  Potency: inactive
[2]
  Potency: inactive

## CC1(C)C(N(O)C(=O)Nc2ccc(Cl)cc2)N(c2ccc(Cl)cc2)C(=O)N1CC(=O)NN=CC=Cc1ccc([N+](=O)[O-])o1 (stereo unspecified)
[1]
  Potency: inactive
[2]
  Potency: inactive
[3]
  Potency: inactive

## COc1cc2ncn(-c3cc(OCc4ccccc4S(C)(=O)=O)c(C#N)s3)c2cc1OC
[1]
  Potency: inactive
[2]
  Potency: inactive
[3]
  Potency: inactive
